Compound activity as filed in PubChem BioAssay.
An excerpt weighted towards active compounds, which were near 3.6% of everything screened.
Pf apPOL inh: Pf-apPOL DNA polymerase inhibition | Recombinant Pf-apPOL, molecular beacon fluorescence, 1.5 h | inhibition, % at 10 µM | 210,000 compounds, 0.25% hits
mHTT CaM bind: inhibitors of human mutant huntingtin-calmodulin interaction; P42858; AlphaScreen His-mHTT/GST-CaM binding, luminescence; 190,000 compounds, 3.6% hits; inhibition, % at 15 µM;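 note: 0% = both proteins with DMSO and 100% = one protein alone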
* hit, by the source's call; . = no result shown; + = active, no number. Cut-off read from the data, not from the text of the source: active = inhibition above about 50%; inactive = the rest.

SMILES	Pf apPOL inh	mHTT CaM bind
Cc1ccc(C2CC(c3cccn3C)=NN2C(=O)CN(C)C(=O)C(C)C)cc1 (stereo not drawn)	-5.2	62.1*
CCOc1ccccc1NC(=O)c1c(NC(=O)CN2CCOCC2)sc2c1CCC2	0.3	-3.6
CC1C(=O)C(C)C(c2ccc(F)cc2)NC1c1ccc(F)cc1 (stereo not drawn)	-101.2	-21.0
Cc1ccc(NC(=O)C2C(C=C(Cl)Cl)C2(C)C)cc1C (stereo not drawn)	-8.1	-11.0
O=C(NCCc1ccccc1)C1CC(=O)N(CCc2c[nH]c3ccc(Cl)cc23)C1 (stereo not drawn)	-1.6	90.0*
CCOc1ccc(CCNc2ccc(C(F)(F)F)cc2[N+](=O)[O-])cc1OCC	1.1	11.0
CCNCc1ccc(OC)cc1OC	-1.6	-0.3
Cc1cccc(NC(NC(=O)c2ccc([N+](=O)[O-])cc2)C(Cl)(Cl)Cl)c1 (stereo not drawn)	-0.8	76.0*
COc1cc(/C=C(\C#N)c2nc3ccc(C)cc3[nH]2)ccc1OCC(=O)O	-1.7	11.2
O=C(c1cn2c(n1)COCC2)N1CCC(Cc2ccccc2)CC1	-5.2	35.5
Nc1nc2c(nc(N=Nc3c(O)[nH]c4ccccc34)n2C2OC(CO)C(O)C2O)c(=O)[nH]1 (stereo not drawn)	.	63.3*
CCCn1ncc(N2CCC(C(=O)Nc3ccc(OC)cc3OC)CC2)cc1=O	-2.2	19.8
Cc1cc(C)c2c(c1)C1C=CCC1C(c1ccc(C(=O)O)cc1)N2 (stereo not drawn)	-0.9	74.0*
COc1ccc(C2SCC3C(=O)N(c4ccccc4)C(=S)N32)cc1O (stereo not drawn)	-4.6	100.2*
COc1ccccc1Cc1nc(-c2cccc([N+](=O)[O-])c2)no1	-3.0	3.7
Cc1ccccc1CC(=O)N1CCN(c2cc(-c3cccnc3)[nH]n2)CC1	-1.7	-5.7
O=C(Nc1c2c(nn1-c1cccc(Cl)c1)CS(=O)C2)c1ccco1 (stereo not drawn)	-0.3	-1.0
O=c1ccc(-c2ccc(Cl)cc2)nn1CCNS(=O)(=O)c1ccc2c(c1)CCCC2	-9.6	80.5*
CCc1ccc(CNC(=O)CCC(=O)N2CC3CCCN3c3ccccc32)cc1 (stereo not drawn)	-2.5	55.4*
Cc1ccc(S(=O)(=O)N=C2C=CC(=O)C(Br)=C2)c(C)c1	-8.2	93.0*
Cc1sc(-c2ccn[nH]2)cc1NC(=O)C1CCCCC1	-3.3	-3.6
COc1ccc(C2Sc3ccccc3NC3=C2C(=O)c2ccccc23)cc1OC (stereo not drawn)	2.7	69.2*
O=C(Nc1ccc(S(=O)(=O)Nc2cccc(Cl)c2Cl)cc1)c1ccc([N+](=O)[O-])cc1	-7.1	61.9*
CCC(=O)Nc1cccc(NC(=O)c2sc3ccccc3c2Cl)c1	-10.2	56.0*
Cc1ccc2nc(/C(C#N)=C/c3ccc([N+](=O)[O-])o3)[nH]c2c1	-2.3	-6.2
SMILES	Pf apPOL inh	mHTT CaM bind
CCCSc1nnc2c(n1)[nH]c1c(C)cccc12	-3.5	9.0
COc1ccc(/C=C/C(=O)Nc2ccc3nc(N4CCN(C)CC4)cc(C)c3c2)cc1OC	-2.4	51.0*
CCOc1ccc(C2=Nn3c(nnc3-c3cccc(F)c3)SC2)cc1Cl	-3.4	0.0
CN(C)c1ccc(C2CC(c3ccccc3)=NN2C(=O)c2ccc(F)cc2)cc1[N+](=O)[O-] (stereo not drawn)	-1.2	55.0*
COc1ccc(C(=O)O/N=C2\C=C(C(C)C)C(=O)C=C2C)cc1Br	2.7	+
COc1ccccc1NCN1C(=O)C2CC=C(Cl)CC2C1=O (stereo not drawn)	0.9	13.0
O=C(NCc1ccc(F)cc1)c1ccn2c(-c3ccc(F)cc3)nnc2c1	-2.9	-3.1
COCCn1cc2c3c(cccc31)CN(C(=O)c1ccc(OC)cc1C)CC2	-3.3	51.4*
Cc1c(Cl)c(=O)[nH]c2ccccc12	-8.5	.
O=C(NCc1cccc(F)c1)c1ccc(-c2cncnc2)nc1	0.9	-4.9
O=C(Nc1ccc2c(c1)OCCO2)c1ccnc(N2CCNC(c3ccccc3)C2)c1 (stereo not drawn)	3.7	16.2
CC1=NN(C(=O)c2ccccc2F)C(O)(c2ccc(Cl)cc2)C1 (stereo not drawn)	-1.7	11.0
O=c1[nH]nc(-c2cccs2)cc1Cc1ccc(Cl)c(Cl)c1	-5.8	.
O=C1OCCN1C(=O)[C@H]1[C@H](c2ccc([N+](=O)[O-])cc2)C(c2ccccc2)=NN1c1ccccc1	-1.0	47.0
COC(=O)C1CN(CCc2ccccc2)CCS(=O)(=O)N1Cc1ccc(OC)cc1 (stereo not drawn)	-2.1	7.1
O=C(CC1COc2ccccc2NC1=O)NCCCc1ccccc1 (stereo not drawn)	8.5	4.7
Cc1ccc(C)c(-c2csc(Nc3ccc(F)cc3)n2)c1	1.1	48.2
CC1=NN(C(=O)c2ccccc2Cl)C(O)(c2ccc(Cl)cc2)C1 (stereo not drawn)	-6.4	15.0
O=C1CCCC2=C1C(c1ccccc1C(F)(F)F)Nc1ccc3ncccc3c12 (stereo not drawn)	-1.8	1.0
Cn1ccc2c(-c3ccc(F)cc3)cc3c(c21)C1CCC3C1 (stereo not drawn)	2.4	22.3
COc1ccc(S(=O)(=O)NCCc2ccc(N3CCCC3)cc2)cc1OC	-0.2	54.4*
Cc1nc(C(=O)NCc2ccc(N3CCCC3)cc2)c(C)n1C1CCN(C)CC1	1.1	55.2*
O=C(c1ccccc1I)N1CCN(c2cccc(Cl)c2)CC1	-2.3	76.8*
O[C@@H]1C[C@H](c2ccc(Cl)cc2)N(CC2CCCCC2)C[C@H]1n1cc(C2CC2)nn1	0.6	-11.0
CC(C)c1cc(C2CCCN2Cc2cn[nH]c2-c2ccc(F)cc2)no1 (stereo not drawn)	-1.8	15.4
SMILES	Pf apPOL inh	mHTT CaM bind
FC(F)(F)c1cccc(CN2CC(c3nc(Cc4ccccc4)no3)C2)c1	-4.1	61.5*
NC(=O)N1c2ccccc2C=Cc2ccccc21	2.0	.
O=C(NC1CCCC1)C1c2cccn2CC(=O)N1Cc1ccc(Cl)cc1 (stereo not drawn)	-2.5	-1.3
CCOc1ccccc1NC(=O)C1c2ccccc2C(=O)N(C)C1c1cccs1 (stereo not drawn)	23.0	2.0
COc1ccc(C2CC(c3ccc(F)cc3)=NN2C(=O)CN2CCCCC2C)cc1 (stereo not drawn)	-3.1	22.1
CCn1cc(S(=O)(=O)CC(=O)Nc2cc(C(F)(F)F)ccc2Cl)c2ccccc21	-0.5	-2.0
COc1ccc2c(c1OC)C(=O)N(c1ccc(Cl)c(C(F)(F)F)c1)C2	3.6	-4.0
CCc1ccc(C(C)NC(=O)c2ccnc(N3CCCCC3)n2)cc1 (stereo not drawn)	1.9	-70.1
CCn1c(C2CCN(C(=O)c3ccc(C)cc3)C2)nc2cccnc21 (stereo not drawn)	-10.0	-1.8
Cn1ccc2c(N3CCCCCCC3)cc3c(c21)C1CCC3O1 (stereo not drawn)	-0.5	70.7*
Cc1nc2cc(NC(=O)Cc3csc(NC(=O)C4CCCC4)n3)ccc2s1	-9.8	-18.3
O=[N+]([O-])c1ccc2nc(Nc3ccc(Cl)c(Cl)c3)c(Nc3ccc(Cl)c(Cl)c3)nc2c1	.	-3.2
COc1ccccc1CCNC(=O)C1CCN(CC(=O)Nc2ccc(F)cc2)CC1	-6.3	-3.0
